The record followed here is PubChem BioAssay AID1240 (Sanford-Burnham Center for Chemical Genomics, 2008).

Hit rate of the full screen: of about 50,000 compounds, about 800 (1.6%) showed an effect of 50% or more. The sample holds strong results, similar compounds and a random draw of the others, so the mix is not that of the screen.

Bcl-2-like protein 10 (Homo sapiens), sequence (Q9HD36 whole entry, looked up): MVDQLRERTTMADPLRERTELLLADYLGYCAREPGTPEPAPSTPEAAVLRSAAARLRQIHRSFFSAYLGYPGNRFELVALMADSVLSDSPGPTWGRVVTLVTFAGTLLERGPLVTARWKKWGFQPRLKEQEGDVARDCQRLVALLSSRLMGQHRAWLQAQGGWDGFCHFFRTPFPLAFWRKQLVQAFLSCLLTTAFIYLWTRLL

The experiment has as its target Bcl-2-like protein 10 (Homo sapiens) (UniProt Q9HD36). The experiment can be described thus: Phenotype converters, Bcl-B/TR3 peptide binding displacement, primary biochemical FP (AID 1240).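 Note: 0% = Bcl-B with tracer peptide and DMSO and 100% = tracer peptide lacking Bcl-B.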 The settings on record: GST-Bcl-B / FITC-TR3 peptide fluorescence polarization; stronger effect = higher value; compound at 3.75 mg/L. For orientation: Polarisation of emitted light reports the rotation of a fluorescent probe.
In the case of `CC(=O)N1c2ccccc2NC2=C(C(=O)CC(c3ccccc3)C2)C1c1ccccc1Cl` (stereo not drawn), the displacement was -12%.

For the compound `O=C(Nc1ccc(O)c(-c2nc3ccccc3o2)c1)c1cc2ccccc2o1`, the displacement came to -10.8%.

`O=C(/C=C/c1ccccc1)C1=C(O)C(=O)N(c2ccccc2)C1c1ccccc1F` (stereo not drawn): the displacement worked out at 2%.

Turning to `CCCCOc1ccc(C(=O)O/N=C2/CCc3cc(OC)ccc32)cc1`, the displacement was 2%.

With `CCOc1ccc(NC(=O)/C=C/c2ccc(Cl)cc2)cc1`, the displacement is 10.1%. Regarding `COc1cc(C(=O)c2cc(Br)ccc2NC(=O)COc2ccc(C)cc2)cc(OC)c1OC`, the displacement is 17.2%. In the case of `Cn1nnnc1SCc1ccc(F)cc1`, the displacement was determined as -4%. As to `Cc1cc(C)cc(N=CC2=C(O)CC(c3ccccc3)CC2=O)c1` (stereo not drawn), the displacement stood at 84.1%.

Regarding `CCC1=NN2C(=N)/C(=C/c3ccc(-c4ccc(C(=O)O)cc4)o3)C(=O)N=C2S1`, the displacement amounted to 44.1%. As to `CSc1ccc(/C=C(\NC(=O)c2ccc(C)cc2)C(=O)Nc2cccc(F)c2)cc1`, the displacement was found to be 127%. Regarding `COc1ccc(C(=O)CSc2nc3c(c(-c4ccc(C)o4)c2C#N)CCCC3)cc1`, the displacement worked out at 7.6%. Take `O=C(CSc1nc2ccccc2s1)Nc1nc2ccccc2s1`: the displacement stood at 7.4%. For `Cc1ccccc1NC(=O)c1c(N)sc2c1CCCC2`, the displacement stood at 12.7%. Regarding `O=C(NCCC(c1ccccc1)c1ccccc1)C(F)(F)F`, the displacement was -1.5%. Regarding `CC(=O)Nc1ccccc1NC(=O)COc1ccccc1C`, the displacement stood at 11.1%. Consider `CC(=O)c1ccc(NC(=O)c2ccc3c(c2)C(=O)N(c2ccc(C)c(C)c2)C3=O)cc1`, for which the displacement was 8.9%. Regarding `O=Cc1cccc(OCc2ccccc2F)c1`, the displacement came to -0.4%. For the compound `O=C1CSC(c2cn(-c3ccccc3)nc2-c2ccc(Cl)cc2)N1Cc1ccccc1` (stereo not drawn), the displacement was -6.5%. Turning to `NC1=NC(=O)/C(=C/c2ccc(-c3ccc([N+](=O)[O-])cc3Br)o2)S1`, the displacement stood at -5.3%.

As to `Cc1ccc(/C=C(\C#N)c2nc(-c3cccc(Br)c3)cs2)o1`, the displacement was determined as 164%. Consider `COc1ccc(OCCOCCN2CCC(C)CC2)cc1`, for which the displacement is -9.4%. The result for `O=S(=O)(c1cccc2ccccc12)n1cnc2ccccc21` reads 6.3%. `COc1ccc(/C=C2\SC(=S)N(CCCC(=O)Nc3c(C)n(C)n(-c4ccccc4)c3=O)C2=O)cc1`: the displacement stood at 120%. `CC(=O)NC1=NC(=O)/C(=C\c2ccccc2C)S1`: the displacement amounted to -6.5%.

With `CCOC(=O)c1cc(CC)sc1NC(=O)c1cc([N+](=O)[O-])ccc1N1CCN(CC)CC1`, the displacement is -2.3%. `N#C/C(=C\c1cn(CC(=O)Nc2ccccc2)c2ccccc12)C(=O)NCc1ccccc1`: the displacement was 61.2%. Regarding `Cc1ccc(C(=O)Nc2cccc(NC(=O)c3ccco3)c2)cc1C`, the displacement was found to be 60.4%. Take `CCc1cc2c(C)cc(=O)oc2cc1OC(C)=O`: the displacement is 10.1%.

For the compound `COc1ccc(N2C(=O)NC(=O)/C(=C/c3ccc(-c4ccc(C(=O)O)cc4)o3)C2=O)cc1`, the displacement was -10.9%. Take `CC(=O)N/C(=C\c1ccc(F)cc1)C(=O)NC(C(=O)O)C(C)C` (stereo not drawn): the displacement stood at 81.8%. The result for `O=C(c1ccc(-c2ccccc2)cc1)N1CCN(Cc2ccc3c(c2)OCO3)CC1` reads -1.6%; that for `Cc1onc(-c2c(Cl)cccc2Cl)c1C(=O)Nc1ccc(N(C)C)cc1`, 12.1%. On to `COc1ccc(/C(N)=N/OC(=O)c2ccc(C)cc2)cc1`, for which the displacement was -20.8%.

Consider `CCN(CC)c1ccc(/C=C2/C(=O)NN(c3ccc(C)cc3)C2=O)c(O)c1`, for which the displacement was 23.1%. Take `COc1cccc(N2C(=O)NC(=O)/C(=C/C=C/c3ccco3)C2=O)c1`: the displacement turned out to be -47.4%. The result for `Cc1cccc(N2C(=O)S/C(=C/c3ccc(N(C)C)cc3)C2=O)c1` reads 95.7%; that for `O=[N+]([O-])c1ccc(C[n+]2cc(-c3ccc(Cl)c(Cl)c3)n3c2CCC3)cc1`, 9.6%. As to `CN(C)CCNC(=O)/C(=N\O)c1ccccn1`, the displacement is 15.9%. With `COc1ccc(-c2cc(-c3ccc(Cl)cc3)c(C#N)c(N)n2)cc1`, the displacement is 6.4%.

With `COc1ccccc1C=C1C(=O)c2ccccc2C1=O`, the displacement amounted to 11.5%. Take `CCOc1cc(/C=C2/SC(N)=NC2=O)ccc1OCc1ccc(F)cc1`: the displacement was -15.9%. As for `O=C(COc1ccccc1Cl)NNC(=O)c1ccccn1`, the displacement is -13%. Next, `Cc1ccccc1OCC(=O)Nc1ccc2c3c(cccc13)CC2`: 107%.

In the case of `COc1ccc2[nH]c3c(c2c1)CCn1c-3nc2scc(-c3ccccc3)c2c1=O`, the displacement was 0.2%. For `O=C1/C(=C/c2cn(-c3ccccc3)nc2-c2ccco2)SC(=S)N1C1CCS(=O)(=O)C1` (stereo not drawn), the displacement was 11.2%. Consider `O=C(/C=C/c1ccc(-c2ccccc2[N+](=O)[O-])o1)Nc1cccnc1`, for which the displacement came out at 73.1%. Take `COc1ccc(/C=C(\C#N)c2nc3ccccc3[nH]2)cc1OC`: the displacement was 11%.

As for `C=CCOc1ccc(Cl)cc1/C=C1/SC(=S)NC1=O`, the displacement stood at -2.6%.

Turning to `CC(C)C1=NN2C(=N)/C(=C/c3ccc(-c4ccc([N+](=O)[O-])cc4)o3)C(=O)N=C2S1`, the displacement came out at 111%. Consider `CC1=C(C(=O)OC(C)C)C(c2ccc(F)cc2)NC(=O)N1` (stereo not drawn), for which the displacement is 6.9%. The result for `CCn1c2c(c3cc(C4CCCCC4)ccc31)CCCC2O` (stereo not drawn) reads 2.5%; that for `CN(C)c1ccc(-c2nc3cc(NC(=O)c4cccc(Br)c4)ccc3o2)cc1`, 62.5%; that for `CC(C)C1=NN2C(=N)/C(=C/c3ccc(Sc4ccc(Cl)cc4)o3)C(=O)N=C2S1`, -18.4%.

On to `CCc1cc(C)cc(OCCOc2ccccc2/C=C2/SC(=S)N(C)C2=O)c1`, for which the displacement is 2.3%. For the compound `COc1ccc(C2=N/C(=C/c3ccccc3F)C(=O)N2c2ccccc2)cc1`, the displacement turned out to be 125%.

On to `CCOc1c(Br)cc(/C=C2N=C(/C=C/c3ccccc3)OC/2=O)cc1OC`, for which the displacement was 105%.

In the case of `CCC(=O)Nc1nc(C)c(-c2csc(Nc3cccc(C(=O)O)c3)n2)s1`, the displacement was determined as 34.5%. Consider `Cn1c(CNc2ccccc2O)nc2ccccc21`, for which the displacement turned out to be 0.7%.

With `O=c1oc2ccc(Br)cc2cc1-c1csc(-c2cc3cc([N+](=O)[O-])ccc3oc2=O)n1`, the displacement was -5.4%. On to `O=C(NC12CC3CC(CC(C3)C1)C2)c1ccc(Cl)c(Cl)c1`, for which the displacement came out at 6.9%. Next, `O=c1nc(/C=C/c2cccc3ccccc23)cc(C(F)(F)F)[nH]1`: 49.7%; `CC1(C)Nc2ccccc2N(CCC(=O)N2CCOCC2)C1=O`: 9%. `COc1ccc(OC)c(/C=C2/SC(=S)N(CNc3cccc(Cl)c3)C2=O)c1`: the displacement came to 57%. The result for `Cn1nnnc1SCC(=O)Nc1ccc2c(c1)oc1ccccc12` reads 87%; that for `COc1ccc(/C=c2/sc3nc(-c4ccc(C(C)(C)C)cc4)nn3c2=O)cc1`, 11.3%. Regarding `CN1CCN(CCCOc2ccc(Br)cc2)CC1`, the displacement is -8.4%.

Take `C=C(C)COc1ccccc1/C=C1\N=C(c2cccs2)OC1=O`: the displacement worked out at 0.7%. On to `CC1CCN(C(=O)CN(c2cccc([N+](=O)[O-])c2)S(=O)(=O)c2ccccc2)CC1`, for which the displacement came to 3.3%.

`CC(NC(=O)COc1ccc(/C=N/NS(=O)(=O)c2ccccc2)cc1)c1ccccc1` (stereo not drawn): the displacement is 4%. Next, `Cc1ccc(C(=O)c2cccc(NC(=O)CC(C)C)c2)cc1C`: 12.1%; `Fc1ccc(-c2nnn(Cc3c(F)cccc3Cl)n2)cc1`: -6.4%. On to `O=C(Nc1cccc(-c2nc3cc(Cl)ccc3o2)c1)c1ccc2c(c1)OCCO2`, for which the displacement came to 105%.

Turning to `O=C(c1ccccc1Cl)N1CCN(c2nc(-c3ccccc3)c3cc(Br)ccc3n2)CC1`, the displacement worked out at -5.8%.

As to `COc1cc(C=C2C(=O)NC(=O)NC2=O)ccc1OCCSc1ccc(C)cc1`, the displacement amounted to 64.1%. Next, `Cc1ccc(NC(=O)/C=C/c2ccccc2)cc1`: -3.5%. Regarding `CC1(C)CC(=O)C2=C(C1)Nc1ccccc1NC2c1ccc(-c2ccccc2[N+](=O)[O-])o1` (stereo not drawn), the displacement is -15.9%.

For `O=C1/C(=C/c2ccc(-c3ccccc3[N+](=O)[O-])o2)SC(=S)N1c1cccc(C(F)(F)F)c1`, the displacement is -3%. Consider `O=C(O)CCN1C(=O)/C(=C/c2cn(-c3ccccc3)nc2-c2cccs2)SC1=S`, for which the displacement was -14.1%.

With `O=C(/C=C/c1ccc(S(=O)(=O)Nc2ccccc2)cc1)C1C(=O)c2ccccc2C1=O`, the displacement was found to be 31.1%. Next, `COc1cc(/C=C2/SC(=S)N(C)C2=O)ccc1OCc1cccc2ccccc12`: 6.6%. `Cc1cc(OCC(=O)Nc2cccc(F)c2)cc(C)c1Cl`: the displacement is 4.1%. `O=C1c2ccccc2C(=O)N1CCc1nc2ccccc2c(=O)n1-c1ccc(Br)cn1`: the displacement was -10.3%. As for `COc1cccc(OC)c1C(=O)NCc1ccc(C)cc1`, the displacement was determined as 2.7%.

As to `COC(=O)c1ccc(C(=O)OC)c(NC(=O)Cc2ccccc2[N+](=O)[O-])c1`, the displacement stood at 14.7%. Turning to `CSc1ccc(/C=C(/C#N)C(=O)Nc2cccc(Br)c2)cc1`, the displacement came to 80.3%. For the compound `CC(C)CN1C(=O)/C(=C/c2cccc3ccccc23)SC1=S`, the displacement is 8.3%. `S=c1n(CN2CCOCC2)nnn1-c1ccccc1`: the displacement was determined as -5.3%. Turning to `CC(=O)Oc1ccc(N2C(=O)C3C4C=CC(C4=C(C)C)C3C2=O)cc1` (stereo not drawn), the displacement turned out to be -3.2%. For the compound `COc1ccccc1/C=C1/SC(=S)N(Cc2ccccc2)C1=O`, the displacement stood at 16.7%. For the compound `CS(=O)(=O)N(CC(=O)NCc1ccncc1)c1ccc(Oc2ccccc2)cc1`, the displacement was found to be 10.2%.

With `COc1ccccc1/C=C1\SC(=S)N(CCC(=O)NNC(=O)c2ccccc2O)C1=O`, the displacement was 14.7%. Regarding `COc1ccc(/C=C2\SC(=NCc3ccccc3)N(Cc3ccccc3)C2=O)cc1OC`, the displacement is 7.1%.

For the compound `CSc1ccc(/C=N\NC(=O)c2cnccn2)cc1`, the displacement came to 109%.

Turning to `OCc1c(O)cnc2ccccc12`, the displacement is 19.4%. `O=c1c(C=NCc2cccs2)c(C(F)(F)F)[nH]n1-c1nc2ccccc2s1`: the displacement is -13.8%.

Regarding `CCSc1nnc2c(n1)OC(c1ccc(C(=O)O)cc1)Nc1ccccc1-2` (stereo not drawn), the displacement stood at 9.9%.

Consider `O=C1/C(=C/c2ccc(-c3cc(Cl)ccc3Cl)o2)SC(=S)N1Cc1ccco1`, for which the displacement is 14.1%. Next, `COc1ccc(Br)cc1/C=C/C(=O)Nc1ccc(C)cc1[N+](=O)[O-]`: 87.4%; `COC(=O)C(C)N(C(=O)c1ccc(C(=O)c2ccccc2)cc1)c1c(C)cccc1C` (stereo not drawn): 10.7%. Take `Cc1cccc(C(=O)O/N=C(\N)c2ccc(Br)cc2)c1`: the displacement came to -0.6%. On to `COc1ccccc1OCCCN1CCOCC1`, for which the displacement is -1.3%. For the compound `CCCCOc1ccc(/C=C2\SC(=S)N(C(C)C(=O)O)C2=O)cc1OC` (stereo not drawn), the displacement is 3.8%.

Regarding `O=C(Nc1ccc2c(c1)OCO2)c1ccccc1[N+](=O)[O-]`, the displacement was -5.9%.
